Molecules are shown by their SMILES. The panel holds about 83,000 compounds, 20% with a hit somewhere; the sample as a whole holds those more often.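 Single-concentration screen, 48 h exposure, 96-well plates. Endpoint: percent growth. Below 10 = active.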 Values without a mark were called inactive. Activity calls are given as the source filed them.

This test deals with HL-60(TB) leukemia. Kind of test: NCI-60 one-dose screen, 48 h (100 = growth as untreated, 0 = no growth, -100 = all killed). Particulars: 10 µM unless noted.
As to `O=C(/C=C/c1ccc([N+](=O)[O-])cc1)c1ccccc1`, the growth is 35.1%.
Under `CCOC(=O)c1ccc(NC(C)=O)o1` stands 80.6%; under `C=C(C)Cn1c(SCC(=O)c2cccs2)nc2sc3c(c2c1=O)CCCC3`, 63.2%; under `CCCCCCCCC/C(=N\NC(=O)c1ccncc1)c1ccc(O)c(O)c1O`, 0.166% (active).
With `CCCCCCCCCCCCCCCCCC[S+](C)CC` (stereo not given) the figure was 13%.
Under `Cc1ncc(C(=O)Nc2ccc(CN3CCN(C)CC3)c(C(F)(F)F)c2)cc1C#Cc1c(N)ncc2ccc(F)cc12` stands 9.43% (active); under `COc1cc(-c2nc(SC(C)C)nc(Nc3ccccc3C)c2C#N)cc(OC)c1OC`, 103%; under `CCCCCCCCCCCCC[C@H](O)C[C@H](O)[C@H](C)N`, 54.8% [1.25 µM].
As for `CCN(CC)c1ccc(/C=C2\Oc3ccc(O)c(I)c3C2=O)cc1`, the growth is 18.5%.
With `COc1ccc(Cn2cc3c(c2-c2ccccc2)CCc2cnoc2-3)cc1OC` the figure was 7.72% (active).
With `c1ccc(-c2cc3cc4ccccc4cn3c2)cc1` the figure was 94.6%.
With `COc1ccc2c(c1)[nH]c(=O)c1c3cccc(F)c3cn21` the figure was 11.2%; with `Cc1cc2c(C(C)C)c(O)c(O)c(C=NCCCCC(=O)O)c2c(O)c1-c1c(C)cc2c(C(C)C)c(O)c(O)c(C=NCCCCC(=O)O)c2c1O`, 42.6%.
In the case of `Nc1ccc(C(=O)c2ccc(N)c(Br)c2)cc1Br`, the growth is -16.5% (active).
With `S=c1[nH]nc(-c2cc3ccc2CCc2ccc(cc2)CC3)n1-c1ccccc1` the figure was 89.7%.
`COc1ccccc1C(=O)O/N=C(\N)Cc1cccc2ccccc12`: the growth was 96.3%.
Under `COc1ccc2[nH]c(=O)c(/C=N/Nc3nc(-c4ccccc4)cs3)c(O)c2c1` stands 83.9%; under `O=C(Nc1nc2ccccc2s1)Nc1ccc([N+](=O)[O-])cc1Cl`, 78.8%.
Under `FC(F)(F)c1cccc(-c2nnn(Cc3cc(-c4cccc(Cl)c4)no3)n2)c1` stands 108%; under `CN1CCN(C)c2cncc(Br)c2C1=O`, 96.4%.
With `Cc1nn(-c2ccc(Br)cc2)c2nc3[nH]c(=O)[nH]c(=O)c3nc12` the figure was 120%; with `CCN(CCCNC(=O)Cc1cc(=O)oc2cc(N(C)C)ccc12)CCNc1ccnc2cc(Cl)ccc12`, 76.6%; with `N#Cc1c(-c2cccc(F)c2)cc(-c2ccc(Br)s2)[nH]c1=O`, 67%.
Regarding `Nc1ccc(C2=NNC(=O)Cc3cc4c(cc32)OCCO4)cc1Cl`, the growth is 7.27% (active).
Regarding `C=CC[n+]1c(/C=C/C=C2\N(C)c3ccccc3C2(C)C)sc2ccc(OC)cc21`, the growth is -21% (active).
For `Cn1cc(-c2ccc(-c3cn(C)c4ccc(Cl)cc34)[nH]2)c2cc(Cl)ccc21`, the growth is -37.8% (active).
With `O=C(O)CN1C(=O)CCC1=O` the figure was 134%; with `O=S(=O)(c1ccccc1)n1ccc(-c2ccc3c(c2)CCO3)n1`, 109%.
With `COc1ccc2c(c1)O/C(=C\c1ccc([N+](=O)[O-])o1)C2=O` the figure was -17.7% (active); with `CN1C(=O)NC(Cc2c[nH]c3c(Cl)cccc23)C1=O` (stereo not given), 98.6%; with `Cc1ccc([C@H]2c3[nH]c4ccccc4c3C[C@H]3C(=O)N(CCCCCCC(=O)NO)CC(=O)N23)cc1`, 18.6%.
Regarding `CCOC(=O)C1C(=O)NC(C(=O)OCC)(C(=O)OCC)C1CC` (stereo not given), the growth was 106%.
In the case of `O=C(CSc1nnc(-c2cccnc2SCc2ccccc2)o1)Nc1nc(Cl)cc(Cl)n1`, the growth is 98.3%.
As for `COc1cc(/C=N/N(C)C)ccc1O`, the growth was 86.5%.
As for `CCN(CC)CC(C)Nc1ccc(C)c2sc3ccccc3c(=O)c12` (stereo not given), the growth was 50.8%.
As for `Cc1ccc(N2C(=O)C=CC2=O)cc1`, the growth is 63.2%.
With `COc1ccc(/C=C(\C#N)c2cc3ccccc3n2C)cc1` the figure was 0.415% (active); with `CN1CCN(c2cc3c(cc2F)c(=O)c(C(=O)O)cn3-c2ccc(F)cc2)CC1`, 99.3%; with `O=C(O)COc1ccc2c(=O)c3sc4c(=O)c5ccccc5c(=O)c4c3c(=O)c2c1`, 42.7%.
With `O=C1OC(c2ccc(-c3ccccc3)cc2)=C/C1=C/c1c2ccccc2cc2ccccc12` the figure was 51%.
